Measurements taken from PubChem BioAssay.
For some assays here: Measured potencies and affinities stand elsewhere. Activity calls are given as the source filed them.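 How the source made its calls, unless noted: active means calcium signal cut by more than 3 SD below the full-agonist control yet still positive, in both repeats and the earlier primary screen; inactive means the rest.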

How the values were obtained:
[1] = system: TRPC4 beta (transient receptor potential cation channel C4), mouse; assay: activators of mouse TRPC4 channel, confirmation, cell-based, Fluo4 calcium, HEK293 TRPC4beta/mu-opioid, duplicates, 10 µM (AID 2426;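 active means fluorescence ratio normalized to control raised more than 50% in primary screen plus both repeat runs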;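 on activation: percent rise of integrated ratio over buffer wells lacking compound which define 0%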); settings: Fluo4 calcium fluorescence, at 10 µM; hits give high values
[2] = system: transient receptor potential cation channel C4 beta (TRPC4), mouse; assay: activators of mouse TRPC4 channel, confirmation, cell-based, second round, Fluo4, HEK293 TRPC4beta/mu-opioid, 1 µM (AID 2461;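 active means primary screen active and over 50% activation in each of two duplicate runs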;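 on activation: 0% = wells without test compound as baseline of integrated fluorescence ratio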); settings: Fluo4 calcium fluorescence, at 1 µM; hits give high values
[3] = system: TRPC4 (transient receptor potential cation channel C4 beta), mouse; assay: positive allosteric modulators of mouse TRPC4, confirmation, cell-based, second round, Fluo-4, HEK293 TRPC4beta/mu-opioid, 1 µM (AID 2554;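 active means primary screen hit whose fluorescence ratio, in both repeats, exceeds the weak agonist control mean by 3 SD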); settings: DAMGO EC20, Fluo-4 calcium flux, at 1 µM; hits give high values
[4] = system: TRPC4 beta (transient receptor potential cation channel C4), mouse; assay: positive allosteric modulators of mouse TRPC4, confirmation, cell-based, Fluo-4, HEK293 TRPC4beta/mu-opioid (AID 2555;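 active means primary screen hit whose calcium fluorescence ratio, in both repeats, exceeds the weak agonist control mean by 3 SD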); settings: DAMGO EC20, Fluo-4 calcium flux, at 10 µM; hits give high values
[5] = target: Short transient receptor potential channel 4 (Mus musculus) (UniProt Q9QUQ5); assay: inhibitors of mouse TRPC4 channel, confirmation, cell-based, Fluo4, HEK293 TRPC4beta/mu-opioid (AID 2636); settings: DAMGO, Fluo4 calcium flux, at 10 µM; hits give high values
Sequence of Short transient receptor potential channel 4 (Mus musculus) (Q9QUQ5 whole entry, looked up): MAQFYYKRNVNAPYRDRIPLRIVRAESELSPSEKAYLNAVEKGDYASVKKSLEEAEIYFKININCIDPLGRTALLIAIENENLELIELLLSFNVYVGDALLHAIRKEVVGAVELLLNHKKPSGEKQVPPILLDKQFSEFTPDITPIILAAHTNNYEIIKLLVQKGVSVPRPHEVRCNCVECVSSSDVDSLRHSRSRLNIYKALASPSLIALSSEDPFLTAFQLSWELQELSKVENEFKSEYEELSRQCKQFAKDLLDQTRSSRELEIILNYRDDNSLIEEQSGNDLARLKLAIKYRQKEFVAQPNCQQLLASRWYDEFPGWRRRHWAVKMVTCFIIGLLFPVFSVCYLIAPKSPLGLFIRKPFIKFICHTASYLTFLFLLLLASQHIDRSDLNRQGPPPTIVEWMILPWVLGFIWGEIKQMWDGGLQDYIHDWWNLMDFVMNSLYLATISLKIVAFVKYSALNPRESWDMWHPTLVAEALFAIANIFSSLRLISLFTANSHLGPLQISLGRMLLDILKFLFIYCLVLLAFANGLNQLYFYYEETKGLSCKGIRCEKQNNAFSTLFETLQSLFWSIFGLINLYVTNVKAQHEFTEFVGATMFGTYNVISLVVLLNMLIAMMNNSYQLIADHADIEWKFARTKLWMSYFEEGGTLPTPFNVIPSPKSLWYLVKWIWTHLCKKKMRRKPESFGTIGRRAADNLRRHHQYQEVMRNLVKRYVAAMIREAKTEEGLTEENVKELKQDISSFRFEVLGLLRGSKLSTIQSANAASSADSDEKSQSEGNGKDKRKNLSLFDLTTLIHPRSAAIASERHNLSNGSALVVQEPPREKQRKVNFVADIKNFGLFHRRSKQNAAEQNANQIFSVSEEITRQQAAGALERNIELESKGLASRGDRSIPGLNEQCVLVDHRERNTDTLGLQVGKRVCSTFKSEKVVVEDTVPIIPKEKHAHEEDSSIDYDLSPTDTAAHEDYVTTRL

[6] = target: Short transient receptor potential channel 4 (Mus musculus) (UniProt Q9QUQ5); assay: inhibitors of mouse TRPC4 channel, confirmation, cell-based, second round, Fluo4, HEK293 TRPC4beta/mu-opioid, 1 µM (AID 2637;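 active means calcium signal ratio cut to more than 3 SD under the fully stimulated control mean yet still positive, in both repeats and the primary screen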); settings: Fluo4 calcium flux, DAMGO, at 1 µM; hits give high values
[7] = target: Short transient receptor potential channel 4 (Mus musculus) (UniProt Q9QUQ5); assay: TRPC4 positive allosteric modulators, dose response, cell-based, HEK293 TRPC4/mu-opioid, Fluo-4 calcium, EC20 DAMGO (AID 434941;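 active means earlier screen potentiator hit that boosts the TRPC4 ion channel at some dose, with a dose response; inactive means no potentiation, no dose response, or not a prior hit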;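 further: calcium entry triggered by an EC20 dose of DAMGO at the co-expressed mu-opioid receptor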)
[8] = target: Short transient receptor potential channel 4 (Mus musculus) (UniProt Q9QUQ5); assay: mouse TRPC4 channel inhibitors, dose response, cell-based, HEK293 TRPC4/mu-opioid, Fluo-4 calcium (AID 434942;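 active means primary screen inhibitor hit that blocks the TRPC4 channel at some tested dose, yielding a dose curve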)
[9] = target: Short transient receptor potential channel 6 (Mus musculus) (UniProt Q61143); assay: inhibition of mouse TRPC6 channel, confirmation, selectivity assay for TRPC4 inhibitor project, cell-based, HEK293, membrane potential dye, duplicate (AID 434948;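 active means active in primary screen and both duplicates, each dropping signal beyond three positive-control SD with fluorescence still positive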); settings: HEK293 TRPC6, membrane potential dye fluorescence, at 10 µM, stimulated with maximal-effect acetylcholine; hits give high values
Sequence of Short transient receptor potential channel 6 (Mus musculus) (Q61143 whole entry, looked up): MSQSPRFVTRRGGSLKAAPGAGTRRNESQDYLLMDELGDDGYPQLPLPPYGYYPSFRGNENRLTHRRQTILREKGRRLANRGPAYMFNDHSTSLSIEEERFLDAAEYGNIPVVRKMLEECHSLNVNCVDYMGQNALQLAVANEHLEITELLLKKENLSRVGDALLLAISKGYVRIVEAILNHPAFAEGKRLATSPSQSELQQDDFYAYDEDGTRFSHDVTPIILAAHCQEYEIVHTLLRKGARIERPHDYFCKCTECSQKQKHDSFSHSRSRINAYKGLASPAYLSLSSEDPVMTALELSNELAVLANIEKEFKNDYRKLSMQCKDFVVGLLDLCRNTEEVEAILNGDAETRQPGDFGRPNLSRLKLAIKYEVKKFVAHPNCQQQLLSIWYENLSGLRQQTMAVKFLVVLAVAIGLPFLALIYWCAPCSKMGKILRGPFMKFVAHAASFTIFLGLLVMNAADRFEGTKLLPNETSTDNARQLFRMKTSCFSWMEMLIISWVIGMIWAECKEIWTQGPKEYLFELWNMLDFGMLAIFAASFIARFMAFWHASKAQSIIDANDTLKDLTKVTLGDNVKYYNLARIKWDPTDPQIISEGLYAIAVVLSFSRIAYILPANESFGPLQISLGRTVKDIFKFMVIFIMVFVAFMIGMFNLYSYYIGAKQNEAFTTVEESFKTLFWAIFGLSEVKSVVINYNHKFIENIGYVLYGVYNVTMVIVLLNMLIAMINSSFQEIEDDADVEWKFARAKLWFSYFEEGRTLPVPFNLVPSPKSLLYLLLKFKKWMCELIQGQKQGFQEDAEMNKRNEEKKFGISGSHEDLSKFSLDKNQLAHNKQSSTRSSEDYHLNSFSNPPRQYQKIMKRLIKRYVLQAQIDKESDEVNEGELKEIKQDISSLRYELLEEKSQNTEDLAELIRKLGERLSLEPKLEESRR

[10] = target: Short transient receptor potential channel 6 (Mus musculus) (UniProt Q61143); assay: activation of mouse TRPC6 channel, confirmation, selectivity assay for TRPC4 activator project, cell-based, HEK293, membrane potential dye, duplicate (AID 434950;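 active means membrane potential signal rise above negative control mean plus 3 SD in both duplicates, also active in the earlier TRPC4 screen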;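 on activation: 0% = buffer only wells and 100% = acetylcholine maximal-effect wells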); settings: HEK293 TRPC6, membrane potential fluorescence, at 10 µM; hits give high values
[11] = target: Short transient receptor potential channel 6 (Mus musculus) (UniProt Q61143); assay: TRPC6 potentiation by TRPC4 potentiator hits, confirmation, selectivity assay for TRPC4 potentiator project, HEK293 cells, membrane potential dye, duplicate (AID 434952;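 active means compound raising the membrane signal above positive-control mean plus 3 SD in both repeats, and a primary screen hit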); settings: HEK293 TRPC6, membrane potential dye fluorescence, at 10 µM, maximal acetylcholine added after compound; hits give high values
[12] = target: Short transient receptor potential channel 4 (Mus musculus) (UniProt Q9QUQ5); assay: calcium flux activators in TRPC4/5HT1a cells, counter-screen for TRPC4 activator project, cell-based, second counter screen, HEK293 TRPC4/5HT1a, Fluo-4 (AID 434977;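 active means calcium signal rise above buffer-control mean plus 5 SD in both duplicates, and also a hit in the primary screen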;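 on activation: plate controls were assay buffer for no effect and maximal serotonin response for full effect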); settings: Fluo-4 calcium flux, at 10 µM; hits give high values
[13] = calcium flux inhibitors in TRPC4/5HT1a cells, confirmation, counter-screen for TRPC4 inhibitor project, cell-based, second counter screen, HEK293 TRPC4/5HT1a, Fluo-4 (AID 434978;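 active means primary screen active whose calcium signal fell more than 3 SD beyond the full-serotonin control mean in both duplicate plates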;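 further: serotonin given first at submaximal then at maximal dose after compound preincubation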); settings: Fluo-4 calcium flux, at 10 µM, serotonin added to trigger calcium flux; hits give high values
[14] = system: TRPC4 (mouse), co-expressed with 5HT1a in HEK293; assay: calcium flux potentiators in TRPC4/5HT1a cells, confirmation, counter-screen for TRPC4 potentiator project, cell-based, second counter screen, HEK293 TRPC4/5HT1a, Fluo-4 (AID 434979;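 active means signal rise over 3 SD above mean of control wells given weak agonist, in both repeats and first screen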); settings: Fluo-4 calcium flux, at 10 µM, serotonin added at its EC20 dose; hits give high values
[15] = calcium flux activation in mu-opioid HEK293 cells, confirmation, counter-screen for TRPC4 activator project, cell-based, HEK293 mu-opioid receptor line (AID 449723;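 active means hit in primary screen, with calcium signal over 5 SD above buffer well mean in both duplicates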;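 further: counter screen cells carry the mu-opioid receptor alone and lack TRPC4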); settings: Fluo-4 calcium fluorescence, at 10 µM; hits give high values
[16] = calcium flux enhancement in mu-opioid HEK293 cells, confirmation, counter-screen for TRPC4 allosteric potentiator project, cell-based, HEK293 mu-opioid receptor line (AID 449724;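 active means calcium signal rise more than 3 SD above the low-dose agonist control mean, in both duplicate plates and the primary screen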); settings: Fluo-4 calcium flux, at 10 µM, compound added before EC20 DAMGO stimulus; hits give high values
[17] = target: Short transient receptor potential channel 4 (Mus musculus) (UniProt Q9QUQ5); assay: mouse TRPC4 channel activators, dose response, cell-based, HEK293 TRPC4/mu-opioid, Fluo-4 calcium (AID 434937;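 active means primary screen activator hit with a dose response curve and TRPC4 channel activation at any tested dose; inactive means no activation, no dose response, or not a primary hit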)

O=c1c(Cc2ccccc2)c(O)ccn1CCc1cnc[nH]1
inactive: outcome [2] | outcome [3] | outcome [4] | outcome [5] | outcome [6] | outcome [7] | outcome [8] | outcome [9] | outcome [10] | outcome [11] | outcome [13] | outcome [14] | outcome [15] | outcome [16]
active: activation [1] 134% | activation [12] 39.3%

O=C(NCc1ccccc1)C1=C[C@H](c2ccc(Br)cc2)C[C@H](OCc2ccc(CO)cc2)O1
inactive: outcome [1] | outcome [2] | outcome [3] | outcome [5] | outcome [6] | outcome [17] | outcome [8] | outcome [9] | outcome [10] | outcome [11] | outcome [12] | outcome [13] | outcome [15] | outcome [16]
active: potentiation [4] 35% | potentiation [14] 97.6%

Cc1cccc(/C=N/NC(=O)c2cccc(Cl)c2)n1
active: potentiation [4] 79% | potentiation [14] 83.4%
inactive: outcome [1] | outcome [2] | outcome [3] | outcome [5] | outcome [6] | outcome [17] | outcome [8] | outcome [9] | outcome [10] | outcome [11] | outcome [12] | outcome [13] | outcome [15] | outcome [16]

Cc1cc(-c2ccc(C)c(S(=O)(=O)N3CCN(c4ccccn4)CC3)c2)on1
active: potentiation [4] 18% | potentiation [14] 16.4%
inactive: outcome [1] | outcome [2] | outcome [3] | outcome [5] | outcome [6] | outcome [17] | outcome [8] | outcome [9] | outcome [10] | outcome [11] | outcome [12] | outcome [13] | outcome [15] | outcome [16]

CCCCN(CC)CCNC(=O)c1cc2c(=O)n(C)c3ccccc3c2s1
inactive: outcome [1] | outcome [2] | outcome [5] | outcome [6] | outcome [17] | outcome [8] | outcome [9] | outcome [10] | outcome [11] | outcome [12] | outcome [13] | outcome [15] | outcome [16]
active: potentiation [3] 31% | potentiation [4] 9% | potentiation [14] 8.16%

COc1ccc(C(=O)C2CCCN(Cc3ccc(Sc4nncn4C)o3)C2)cc1F (stereo not drawn)
inactive: outcome [3] | outcome [4] | outcome [5] | outcome [6] | outcome [7] | outcome [8] | outcome [9] | outcome [11] | outcome [13] | outcome [14] | outcome [15] | outcome [16]
active: activation [1] 164% | activation [2] 87% | activation [10] 36% | activation [12] 9.87%

COc1ccccc1/C=C/CN1CCCC(CCC(=O)NCc2ccc(F)c(F)c2)C1 (stereo not drawn)
active: activation [1] 92% | activation [2] 79% | activation [10] 43.5% | activation [12] 35.2%
inactive: outcome [3] | outcome [4] | outcome [5] | outcome [6] | outcome [7] | outcome [8] | outcome [9] | outcome [11] | outcome [13] | outcome [14] | outcome [15] | outcome [16]

CN(C)CCNC(=O)c1c(NC(=O)c2ccccc2)sc2c1CCCC2
inactive: outcome [2] | outcome [3] | outcome [4] | outcome [5] | outcome [6] | outcome [7] | outcome [8] | outcome [9] | outcome [10] | outcome [11] | outcome [12] | outcome [13] | outcome [14] | outcome [15] | outcome [16]
active: activation [1] 161%
